ClpP mod – qHTS Assay for Activators of ClpP; 340,000 compounds, 1.9% hits; ATP-dependent Clp protease proteolytic subunit (Bacillus subtilis (strain 168)), P80244; purified B. subtilis ClpP, FRET peptide cleavage, 20 min; Potency, µM (titrated, usually from 57.5 µM), without a hit: at the top dose activity change, negative = active; active means well fitted falling curve with a large enough effect; inconclusive means small, poorly fitted or top-dose-only effect; inactive means no such curve, though single readings can be large or run the other way; further: the source files actives as falling curves though it sought activators and does not explain the sign; nearly all actives have a fitted effect of over 65% in size
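FRET quenching reversal measured ClpP activation: 10 microg/mL B. subtilis ClpP at pH 8 with the FRET-FV decapeptide, read at 430 nm after 320 nm excitation. The 20-min minus 0-min signal was scaled between DMSO/no-enzyme wells and ADEP (5.8 microM final).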
PINK1 modulator – A Quantitative High throughput Screen to Identify Chemical Modulators of PINK1 Expression; PINK1 immunofluorescence, high-content cytometry, 24 h; Potency, µM (series often up to 76.6 µM), for inactives: top-dose activation (PINK1 increase), usual class: activators; 410,000 compounds, 0.2% hits; AID 624263, 2012; active means well fitted activation curve with a large enough effect; inconclusive means small, poorly fitted or top-dose-only effect; cell line not stated here; further: % of control where 0% means no effect; nearly all actives have a fitted effect of over 65% in size
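Compound titrations (5 concentrations, 24 h) on a stable cell line; DMSO and CCCP controls. Endpoint: fixed-cell PINK1 immunofluorescence with mitochondrial, cell and nuclear markers, scanned by microplate cytometer.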
Epigenetic reg – Quantitative High-Throughput Screen for Regulators of Epigenetic Control | AID 1865, 2009 | 280,000 compounds, 0.2% hits | Potency, µM (top dose mostly 53.9 µM), without a hit: at the highest dose GFP activation, hits mostly activators | murine LDR cells, GFP reporter derepression, 30 h; further: % of control where 0% means no effect; nearly all actives have a fitted effect of over 60% in size
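Murine LDR cells carrying a silenced, genomically integrated CMV-driven GFP reporter were exposed to compound for 30 hours at 37 C. After PBS washes, GFP-positive cells (20–120 um objects) were counted by laser-scanning microplate cytometry.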
Sfp PPTase inh – qHTS Assay for Inhibitors of Bacillus subtilis Sfp phosphopantetheinyl transferase (PPTase). 4'-phosphopantetheinyl transferase ffp (Bacillus subtilis), Q9F4F7. Biochemical Sfp PPTase activity, qHTS. Potency, µM, without a hit: largest response in the series, negative = inhibition, actives largely listed as inhibitors. 310,000 compounds, 3.5% hits;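 further: the enzyme is Sfp with the accession as filed and its product quenches rhodamine fluorescence; 0% = enzyme reaction without inhibitor and -100% = no enzyme wells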
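Step 1, compound plus 15 nM Sfp-PPTase, 15 min, room temperature. Step 2, add rhodamine-CoA (5 uM) and BHQ-2-YbbR (12.5 uM). Step 3, read 525/598 nm fluorescence at 0 and 30 min.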
Gal4-VP16 FLuc – VP16 counterscreen qHTS for inhibitors of ROR gamma transcriptional activity. Drosophila S2 Gal4-VP16 UAS-luciferase, luminescence, 20 h. Potency, µM (top dose mostly 53.6 µM), for inactives: top-dose activity, negative = inhibition, usual class: inhibitors. 310,000 compounds, 3.5% hits. AID 2546, 2010;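 further: Gal4-VP16 expression switched on by copper sulfate through the metallothionein promoter; on the % scale 0 is the no-effect control and ±100 the full control effect; nearly all actives have a fitted effect of over 50% in size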
RORgamma inh – qHTS for inhibitors of ROR gamma transcriptional activity; AID 2551, 2010; Potency, µM (highest dose often 53.6 µM), for inactives: top-dose activity change, negative = inhibition, hits mostly inhibitors; 310,000 compounds, 5.4% hits; Nuclear receptor ROR-gamma (Mus musculus), P51450; Drosophila S2 Gal4-RORgamma UAS-luciferase reporter, 20 h; further: on the % scale 0 is the no-effect control and ±100 the full control effect; nearly all actives have a fitted effect of over 60% in size
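Schneider cells (Drosophila), stable Gal4 DBD–ROR gamma + UAS-luc; 1 hr cmpd preincubation; Cu2+ induction 700 uM final; 20 hr ambient; luminescence.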
Starred values were filed as active, the others as inactive; [ ] = another dose, or the depositor's remark. Most compounds without a hit are left out; they make up all but 8.1% or so of the library. Unless noted, the call rests on the fitted dose curve; in most records, active means well fitted curve in the direction sought with a large enough effect; inconclusive means small, poorly fitted or top-dose-only effect, or another doubt; inactive means no such curve, though single readings can be large; an effect the other way counts as inactive or inconclusive. Potency means the concentration at half of the fitted maximal effect.

How did Cc1ccc(NC(=O)CSc2nc(-c3ccccc3Cl)nc3cc(=O)[nH]n23)c(C)c1 do in these assays?
ClpP mod: -1%; PINK1 modulator: -2%; Epigenetic reg: -1%

How did CCCS(=O)(=O)N1CCN(Cc2ccccc2C(F)(F)F)CC1 do in these assays?
ClpP mod: -7%; Epigenetic reg: -3%; Sfp PPTase inh: 50µM*; Gal4-VP16 FLuc: -6%; RORgamma inh: -10%

Results for CCCCCCOc1ccc(CC(=O)O)cc1 ?
ClpP mod: -3%; PINK1 modulator: 0%

What do the screens show for `O=C(NC(=S)NCCN1CCOCC1)c1ccc(Cl)cc1Cl`?
ClpP mod: -2%; PINK1 modulator: -3%; Epigenetic reg: 2%; Sfp PPTase inh: 10%; Gal4-VP16 FLuc: inconclusive; RORgamma inh: 4µM*

Results for Cc1ccc(SCC(=O)NC(=O)Nc2ccc3c(c2)OCCO3)c(C)c1 ?
ClpP mod: 1%; PINK1 modulator: 1%; Epigenetic reg: 1%; Sfp PPTase inh: 14%; Gal4-VP16 FLuc: -4%; RORgamma inh: -1%

How did CCOC(=O)N1CCN(CC(O)COCc2ccccc2)CC1 (stereo not drawn) do in these assays?
ClpP mod: 2%; PINK1 modulator: 3%; Epigenetic reg: 2%; Sfp PPTase inh: 17%; Gal4-VP16 FLuc: 2%; RORgamma inh: 12%

What do the screens show for `COc1ccccc1NC(=O)c1c(NC(=O)COc2ccccc2)sc2c1CCCCC2`?
ClpP mod: 3%; PINK1 modulator: -1%; Epigenetic reg: 0%

Results for CC(=O)NC(=S)Nc1ccc(NC(=S)NC(=O)/C=C/c2ccco2)cc1 ?
ClpP mod: 1%; PINK1 modulator: 6%; Epigenetic reg: 11%; Sfp PPTase inh: -23%; Gal4-VP16 FLuc: -16%; RORgamma inh: inconclusive

How did Cc1cc[n+](CC#N)cc1 do in these assays?
ClpP mod: 0%; PINK1 modulator: 1%

What do the screens show for `C=CCc1ccccc1OCC(=O)NNC(=S)NCc1ccccc1`?
ClpP mod: 0%; PINK1 modulator: 6%; Sfp PPTase inh: 22%; Gal4-VP16 FLuc: 10µM*; RORgamma inh: 1.4µM*

Results for COC(=O)c1c(NC(=O)c2ccoc2C)sc2c1CCC2 ?
ClpP mod: 32µM*; PINK1 modulator: 5%; Epigenetic reg: 1%; Sfp PPTase inh: inconclusive; RORgamma inh: -11%[0.365 µM]

What do the screens show for `O=C(Nc1ccc(CN2CCOCC2)cc1)c1cc2ccccn2n1`?
ClpP mod: 0%; PINK1 modulator: 1%; Epigenetic reg: -1%; Sfp PPTase inh: -9%; Gal4-VP16 FLuc: 20µM*; RORgamma inh: 10µM*

Results for Fc1ccc(CNC(=S)Nc2ccc(Cl)cc2)cc1 ?
ClpP mod: 0%; PINK1 modulator: inconclusive; Epigenetic reg: -1%; Sfp PPTase inh: 6%; Gal4-VP16 FLuc: 16µM*; RORgamma inh: 7.1µM*

What do the screens show for `COc1ccc(-c2nnc(Nc3nc4c(OC)cccc4s3)o2)cc1`?
ClpP mod: 40µM*; PINK1 modulator: 9%; Epigenetic reg: -4%; Sfp PPTase inh: -18%; Gal4-VP16 FLuc: 13µM*; RORgamma inh: 11µM*

Results for Cc1nnc(N/N=C/c2c[nH]c3ccccc23)[nH]c1=O ?
ClpP mod: -1%; PINK1 modulator: 1%; Epigenetic reg: 8%; Sfp PPTase inh: -4%; Gal4-VP16 FLuc: 1%; RORgamma inh: -13%

Results for N#C/C(=C\c1ccc(-c2ccc(C(=O)O)cc2)o1)C(=O)Nc1ccccc1C(=O)O ?
ClpP mod: 5%; PINK1 modulator: -1%; Epigenetic reg: -1%

Results for O=C(O)/C(=C\c1ccc(-c2ccc(F)cc2)o1)c1ccccc1 ?
PINK1 modulator: -2%; Epigenetic reg: 2%; Sfp PPTase inh: 8.9µM*; Gal4-VP16 FLuc: 25%; RORgamma inh: -2%

What do the screens show for `O=C(Nc1cccc(-c2nc3ncccc3o2)c1)c1ccc(-c2cccc(Cl)c2Cl)o1`?
ClpP mod: -8%; PINK1 modulator: 11%; Epigenetic reg: 10%

How did Cc1cc2c(cc1C)N[C@]1(C[C@H]3CCCC(=O)N4CC[C@@H](C1)[C@@H]34)C(=NCc1ccccc1)N2 do in these assays?
ClpP mod: 2%

What do the screens show for `N#Cc1ccc(-c2ccc3c(c2)OCO3)nc1SCC(=O)OCc1ccccc1`?
ClpP mod: 2.5µM*; PINK1 modulator: 0%; Epigenetic reg: 1%; Sfp PPTase inh: 5%; Gal4-VP16 FLuc: -1%; RORgamma inh: -2%

How did CC(C)C(c1nnnn1C(C)(C)C)N1CCC(Cc2ccccc2)CC1 (stereo not drawn) do in these assays?
ClpP mod: -1%; PINK1 modulator: inconclusive; Epigenetic reg: -1%; Sfp PPTase inh: -3%; Gal4-VP16 FLuc: 22µM*; RORgamma inh: inconclusive

Results for Cc1ccc(N2CC(NC(=O)Cc3ccc(F)cc3)CC2=O)cc1C (stereo not drawn) ?
ClpP mod: -3%; PINK1 modulator: 1%; Epigenetic reg: 0%

What do the screens show for `CCCCn1c(=S)[nH]c2ccc(N3CCOCC3)cc2c1=O`?
Epigenetic reg: -1%; Sfp PPTase inh: inconclusive; Gal4-VP16 FLuc: 7.1µM*; RORgamma inh: 2.2µM*

Results for CC(C)C(=O)Nc1ccc(NC(=S)NC(=O)c2ccccc2F)cc1 ?
ClpP mod: 32µM*; PINK1 modulator: -1%; Sfp PPTase inh: 19%; Gal4-VP16 FLuc: 2%; RORgamma inh: 13%

What do the screens show for `Cc1cccc(OCc2ccc(-c3nc(C#N)c(NCc4cccnc4)o3)o2)c1`?
ClpP mod: 4%; PINK1 modulator: 2%; Epigenetic reg: -2%

What do the screens show for `Cc1ccc(NC(=S)Nc2ccc3[nH]c(=O)[nH]c3c2)cc1`?
ClpP mod: -2%; PINK1 modulator: 1%; Epigenetic reg: 1%; Sfp PPTase inh: inconclusive; Gal4-VP16 FLuc: -23%; RORgamma inh: 10µM*

What do the screens show for `CNC(=O)c1cc(Cl)c(OC)c(OC)c1`?
ClpP mod: 1%; PINK1 modulator: 2%; Epigenetic reg: -1%; Sfp PPTase inh: 45µM*; Gal4-VP16 FLuc: 0%; RORgamma inh: -6%

Assay outcomes deposited in PubChem by National Center for Advancing Translational Sciences (NCATS).
